Laboratory results reported in PubChem BioAssay.

Each compound was assayed against Torsin-1A (Homo sapiens) (UniProt O14656) (assay: small-molecule binders of mutant TOR1A in lysate, primary screen, cell lysate, small-molecule microarray, COS7 lysate, 635/667 nm fluorescence (AID 1150;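 further: score pools 667 nm emission and signal to noise measuring lysate protein binding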)). Settings: COS7 hTOR1A mutant lysate, 635 nm fluorescence, higher = more signal.
Sequence of Torsin-1A (Homo sapiens) (O14656 whole entry, looked up): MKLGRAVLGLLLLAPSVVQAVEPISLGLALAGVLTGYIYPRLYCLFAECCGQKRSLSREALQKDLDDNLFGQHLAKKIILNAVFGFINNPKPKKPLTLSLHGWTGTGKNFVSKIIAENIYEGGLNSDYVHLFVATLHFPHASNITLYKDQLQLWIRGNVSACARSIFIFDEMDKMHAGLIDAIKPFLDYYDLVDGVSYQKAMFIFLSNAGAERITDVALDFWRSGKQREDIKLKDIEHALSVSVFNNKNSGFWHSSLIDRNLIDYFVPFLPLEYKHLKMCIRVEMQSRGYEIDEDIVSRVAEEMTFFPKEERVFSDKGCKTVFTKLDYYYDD
`CO[C@H]1COC(=O)[C@@H](Cc2ccccc2)NC(=O)[C@@H](C)COC(=O)CCC[C@@H]1C` showed a composite z-score of 0.187.
`CCOC(=O)[C@H](CC(C)C)NC(=O)CCC1CC(OC(=O)NCCc2ccc(F)cc2)CC2(CCCC(COC(=O)NCCc3ccccc3OC)O2)O1` (some centres not stated) gave a composite z-score of 0.528.
Compound `CCc1cc2c(nc1CC)CCN(CCC(C)=NO[C@H](C)c1cn([C@H](CO)Cc3ccccc3)nn1)C2` has a composite z-score of 0.978.
In the case of `CO[C@H]1COC(=O)CC=C[C@@H](C)[C@H](NS(=O)(=O)c2ccc(C)cc2)COC(=O)CCC[C@@H]1C`, the composite z-score is reported as 0.819.
`C=Cc1ccc([C@H]2N[C@H](C(=O)O)CC[C@@H]2C)cc1` gave a composite z-score of 0.307.
`CO[C@H]1COC(=O)[C@@H](C)COC(=O)[C@H](COCc2ccccc2)NC(=O)CC=C[C@H]1C` gave a composite z-score of 0.491.
Work on `CCOC(=O)[C@H](CC(C)C)NC(=O)CCC1CC(OC(=O)NCc2cccc3ccccc23)CC2(CCCC(COC(=O)NCCC(C)C)O2)O1` (some centres not stated) yielded a composite z-score of 0.185.
`CO[C@H]1COC(=O)CC=C[C@@H](C)[C@H](OC)COC(=O)[C@@H]2CCCN2C(=O)CC=C[C@@H]1C` was tested, and the composite z-score was 2.49.
`O=C1[C@H]2[C@H]3[C@H](O)[C@H](O)CC(=NOCc4ccccc4)[C@H]3CC[C@H]2C(=O)N1Cc1ccc2c(c1)OCO2` showed a composite z-score of 0.172.
`Cc1ccc(S(=O)(=O)NC(CCc2ccccc2)CC(=O)C(C)(C)C)cc1` (configuration not stated) gave a composite z-score of 0.0204.
`O=C1C=C[C@@H](O)[C@@H]2[C@@H]3C(=O)N(C[C@@H]4CCCO4)C(=O)[C@@H]3CC[C@@H]12` gave a composite z-score of 0.462.
Work on `CC(C)=CCCC(C)=CCON=C1C[C@@H](O)[C@@H](O)[C@@H]2[C@@H]3C(=O)N(Cc4ccccc4)C(=O)[C@@H]3CC[C@@H]12` yielded a composite z-score of 0.293.
`CCOC(=O)[C@H](CC(C)C)NC(=O)CCC1CC(OC(=O)NCCc2ccc(F)cc2)CC2(CCCC(COC(=O)NCCc3ccc(Cl)cc3)O2)O1` (some centres not stated) showed a composite z-score of 0.385.
Work on `CC(=O)Nc1ccc([C@@H]2N[C@H](C(=O)O)CC[C@H]2C)cc1` yielded a composite z-score of 0.371.
`CCOC(=O)NN=C1C[C@@H](O)[C@@H](O)[C@@H]2[C@@H]3C(=O)N(c4cccc(Oc5ccccc5)c4)C(=O)[C@@H]3CC[C@H]12` showed a composite z-score of 0.0519.
In the case of `Cc1ccc(S(=O)(=O)N[C@H]2COC(=O)CC=C[C@H](C)[C@@H](NS(=O)(=O)c3ccc(C)cc3)COC(=O)CC=C[C@@H]2C)cc1`, the composite z-score is reported as 0.741.
For `CC1O[C@H]2C3=C(C(=O)[C@@H]4O[C@@H]4[C@H]3O)[C@@H]1C1[C@@H](C)OC=C3[C@H](O)C4O[C@@H]4C(=NOCc4ccccc4)[C@]312` (some centres not stated), the composite z-score was -0.073.
Compound `C[C@@H](c1ccccc1)N1C(=O)[C@H]2[C@H]3[C@H](O)[C@H](O)CC(=NO[C@@H]4O[C@H](CO)[C@@H](O)[C@H](O)[C@H]4O)[C@@H]3CC[C@H]2C1=O` has a composite z-score of 0.907.
`CON=C(C)CCC(=O)OC[C@H]1O[C@H](c2ccccc2)C=C[C@@H]1Oc1ccc(OC)cc1` gave a composite z-score of -0.013.
`COC(=O)[C@H](C)NC(=O)CCC1CC(OC(=O)NCc2ccc3c(c2)OCO3)CC2(CCCC(COC(=O)NCC(c3ccccc3)c3ccccc3)O2)O1` (some centres not stated) gave a composite z-score of 0.947.
`COC(=O)[C@H](C)NC(=O)CCC1CC(OC(=O)NCCc2ccc(F)cc2)CC2(CCCC(COC(=O)NCCC(C)C)O2)O1` (some centres not stated) gave a composite z-score of -0.0067.
`O=C1[C@H]2[C@H]3[C@H](O)[C@H](O)CC(=NOCc4ccccc4)[C@@H]3CC[C@H]2C(=O)N1c1ccc(F)cc1F` showed a composite z-score of -0.153.
`CC(C)=CCCC(C)=CCON=C1C[C@@H](O)[C@@H](O)[C@@H]2[C@@H]3C(=O)N(C4CCCCC4)C(=O)[C@@H]3CC[C@@H]12` was tested, and the composite z-score was 0.288.
With `CC(C)CON=C1C[C@@H](O)[C@@H](O)[C@@H]2[C@@H]3C(=O)N(Cc4ccc5c(c4)OCO5)C(=O)[C@@H]3CC[C@H]12` the composite z-score was 0.739.
Compound `CCOC(=O)[C@H](Cc1ccccc1)NC(=O)CCC1CC(OC(=O)NCc2ccc3c(c2)OCO3)CC2(CCCC(COC(=O)NCCc3ccccc3OC)O2)O1` (some centres not stated) has a composite z-score of 0.252.
For `Cc1cc2c(c(=O)o1)[C@@H](O)[C@H]1O[C@H]1C2=O`, the composite z-score was 0.253.
For `CC(=O)O[C@H]1C2=CO[C@H](C)[C@H]3[C@H]4C5=C([C@H](O)[C@H]6O[C@H]6C5=O)[C@H](OC4C)[C@@]23C(=O)[C@@H]2O[C@@H]21` (some centres not stated), the composite z-score was -0.279.
In the case of `CCOC(=O)[C@H](Cc1ccccc1)NC(=O)CCC1CC(OC(=O)NCc2cccc3ccccc23)CC2(CCCC(COC(=O)NCc3ccccc3)O2)O1` (some centres not stated), the composite z-score is reported as 0.0167.
`CO[C@@H]1COC(=O)[C@@H](C)COC(=O)[C@@H](C)NC(=O)CC=C[C@@H]1C` gave a composite z-score of 0.717.
In the case of `CCOC(=O)[C@H](Cc1ccccc1)NC(=O)CCC1CC(OC(=O)NCc2ccc3c(c2)OCO3)CC2(CCCC(COC(=O)NCCC(C)C)O2)O1` (some centres not stated), the composite z-score is reported as 0.418.
`COc1ccc(COC(=O)NN=C2C[C@@H](O)[C@@H](O)[C@@H]3[C@@H]4C(=O)N(C5CCCCC5)C(=O)[C@@H]4CC[C@H]23)cc1` was tested, and the composite z-score was 0.408.
`CCC1=NOC(CCC2CC(OC(=O)NCc3cccc4c3OCO4)CC3(CCCC(COC(=O)NCCc4ccccc4OC)O3)O2)C1` (configuration not stated) gave a composite z-score of 0.778.
`COC(=O)CC=C[C@@H](C)[C@@H](C=NO[C@@H]1O[C@H](COC(C)=O)[C@@H](OC(C)=O)[C@H](OC(C)=O)[C@H]1OC(C)=O)NS(=O)(=O)c1ccc(C)cc1` was tested, and the composite z-score was 0.311.
In the case of `CCOC(=O)[C@H](CC(C)C)NC(=O)CCC1CC(OC(=O)NCc2ccc3c(c2)OCO3)CC2(CCCC(COC(=O)NCCCN3CCCC3=O)O2)O1` (some centres not stated), the composite z-score is reported as 0.92.
For `O=C1C2=CC[C@H]3C(=O)N(c4cccc(Oc5ccccc5)c4)C(=O)[C@H]3[C@H]2[C@H](O)[C@@H]2O[C@H]12`, the composite z-score was -0.111.
`COC(=O)[C@H](C)NC(=O)CCC1CC(OC(=O)NCc2ccc3c(c2)OCO3)CC2(CCCC(COC(=O)NCc3cccc(C(F)(F)F)c3)O2)O1` (some centres not stated) was tested, and the composite z-score was 0.279.
In the case of `CO[C@H]1COC(=O)CC=C[C@H](C)[C@@H](OC)COC(=O)[C@@H](C)NC(=O)CC=C[C@@H]1C`, the composite z-score is reported as 2.16.
